Screens (PubChem BioAssay)
Prostate diff – promotes differentiation of LNCaP prostate cells; 24,000 compounds, 0.56% hits; side scatter shift, % at 10 µM; flow cytometry side scatter, 4 d;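 active = side scatter shift above 30%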;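 also: androgen-responsive LNCaP prostate cancer cells in charcoal-stripped serum medium; percent of cells past a gate set so DMSO wells show 10% shift; higher shift means more granular cells and more differentiation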
QS inhibitor – S. aureus quorum sensing inhibition. 24,000 compounds, 0.3% hits. S. aureus RN6390 RNAIII-GFP reporter, AIP-induced, flow cytometry 3 h. AID 527. inhibition, % at 2 µM;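 active = share of bacteria positive for the green fluorescent reporter and its mean brightness both inhibited by 50% or more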;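 also: 0% = AIP-stimulated control and 100% = unstimulated bacteria without AIP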
Numbers without * were called inactive; . = no result shown. Hits are enriched below; roughly 0.83% of the tested compounds scored in any of these assays.

SMILES | Prostate diff | QS inhibitor
CCOc1ccccc1N1CCN(c2nc3ccccc3nc2C(C#N)C(=O)OC)CC1 (configuration not stated) | 5 | 0
O=C(Nc1cccc(F)c1)C1C2C=CC3(CN(CCCN4CCOCC4)C(=O)C13)O2 (configuration not stated) | 4 | -1
CCOc1cccc2cc(-c3nnc(NCc4ccco4)s3)c(=O)oc12 | 9 | 0
CCOC(=O)N1CCC(NC(=O)C(NS(=O)(=O)c2ccc3c(c2)CCN3C(C)=O)C(C)C)CC1 (configuration not stated) | 4 | -1
CC1CN(c2nc3ccccc3nc2C(C#N)C(=O)OC2CCCCC2)CC(C)O1 (configuration not stated) | 3 | 61*
CCOCCCNC(=O)c1cc2c(-c3ccc(Cl)cc3)nn(C)c2s1 | 0 | -5
Cn1cc(/C=N/n2cnc3sc4c(c3c2=O)CCCC4)c2ccccc21 | 2 | 68*
O=C(c1ccccc1)c1ccc(N2CCNCC2)cc1 | 41* | 0
COC(=O)c1ccc(CSc2nc3c(cnn3-c3ccc(Cl)cc3)c(=O)[nH]2)o1 | 2 | 71*
CCCC(=O)O[C@]1(C(=O)COC(C)=O)CC[C@H]2[C@@H]3C[C@H](F)C4=CC(=O)C=C[C@]4(C)[C@@]3(F)[C@@H](O)C[C@@]21C | 11 | -1
COCCNC(=O)C1CCCN(c2nn3c(=O)cc(C)nc3s2)C1 (configuration not stated) | 13 | 5
O=C(Nc1ccc(F)cc1)N(CCCN1CCOCC1)Cc1cc2cc3c(cc2[nH]c1=O)OCO3 | 10 | 10
COC(=O)c1ccc(CSc2nc3c(cnn3-c3ccc(F)cc3)c(=O)[nH]2)o1 | 6 | 7
COC(=O)C1=C(C)NC(=O)CC1c1cccc(Cl)c1Cl (configuration not stated) | 10 | 8
Cc1oc(-c2cccc(Cl)c2)nc1CN1CCC(C(=O)NCc2ccco2)CC1 | 8 | 0
CCOc1ccccc1NC(=O)c1nc[nH]c1C(=O)Nc1ccccc1OCC | 64* | -1
COc1ccc(-c2cc(C(F)(F)F)nc(N3CCCCCC3)n2)cc1 | 10 | -1
Cc1cc(C)n(Cc2ccc(F)cc2)c(=O)c1C#N | 17 | -1
Cc1ccc(S(=O)(=O)NC(C)C(c2cccs2)N2CCN(C)CC2)cc1 (configuration not stated) | 17 | -1
CC1(C)CC(=O)c2cc(OCC(=O)NCCCN3CCN(c4ccccc4F)CC3)ccc2O1 | 30* | 5
COc1cccc(-c2nn(C)c3sc(C(=O)NCc4ccccn4)cc23)c1 | 3 | 0
CSc1nnnn1CCn1nnnc1SC | 13 | 1
OCCN1CCN(c2ncnc3ccc(Br)cc23)CC1 | 3 | -4
CCOC(=O)N1CCN(c2c(NCCCN(CC)c3cccc(C)c3)c(=O)c2=O)CC1 | 5 | -2
COc1ccc(Nc2nc(-c3sc(N)nc3C)cs2)cc1 | 14 | 56*
SMILES | Prostate diff | QS inhibitor
CSc1nnc2n(CCc3ccccc3)c(=O)c3c4c(sc3n12)CCCC4 | 15 | -5
CN(C)c1ccc(-c2nn3c(-c4ccc(Cl)cc4Cl)nnc3s2)cc1 | 39* | 0
CCN(CCNC(=O)C1CCCN(Cc2nc(-c3ccc(OC)cc3)oc2C)C1)c1ccccc1 (configuration not stated) | 10 | 21
O=C(C1CCC1)N1CCc2cc(S(=O)(=O)NC3CCCC3)ccc21 | 8 | -4
Cc1[nH]nc2c1C(c1ccccc1F)NC2=O (configuration not stated) | 9 | -4
CN(C(=O)c1ccccn1)c1nnc(-c2cccnc2)s1 | 32* | 0
Cn1c(=O)c2cc(S(=O)(=O)NC(Cc3ccccc3)C(=O)NCc3ccco3)ccc2n(C)c1=O (configuration not stated) | 4 | 1
CCOC(=O)N1CCC(N2C(=O)c3ccccc3C2Nc2cc(Cl)c(OC)cc2OC)CC1 (configuration not stated) | 7 | -2
COC(=O)C1=C(C)NC(C)=C(C(=O)OC)C1C1CC=CCC1 (configuration not stated) | 4 | 2
CCCc1nnc(NC(=O)CN2C(=O)C3C4C=CC(C4)C3C2=O)s1 (configuration not stated) | 10 | -1
CCN(CC)CCNC(=O)c1nn(-c2ccc(C)cc2)c(=O)c2c1c1ccccc1n2C | 36* | 6
CCCc1cc(C(=O)Nc2sc(C)c(CC)c2C#N)no1 | 15 | 6
CC1CCCCN1CCNC(=O)c1ccc2c(=O)n(CCc3ccccc3)c(=O)[nH]c2c1 (configuration not stated) | 48* | 1
CCN1CCN(c2cc(C)c3cc(NC(=O)c4ccncc4)ccc3n2)CC1 | 11 | -5
O=C(Nc1nc2ccccc2s1)C1CC(=O)N(c2ccc(Cl)cc2)C1 (configuration not stated) | . | -5
COc1ccc(-c2ccc(-c3noc(-c4ccccc4)n3)c(OC)n2)cc1 | 34* | 11
C1=CN2CCC1C(c1ccccc1)C2 (configuration not stated) | 8 | -1
COCCNC(=O)Cn1ncc2ccsc2c1=O | 12 | 7
CC(C)N(CCNC(=O)C1CCC(=O)N1Cc1ccc(F)cc1)Cc1ccccc1 (configuration not stated) | 11 | -1
CCC(=O)Nc1cccc(-c2nc3ccccc3c(=O)o2)c1 | 7 | -1
CCN1C(=O)CSc2ccc(C(=O)NCc3ccco3)cc21 | 2 | -15
CCOc1ccc(-c2cc(C(=O)NCCCN3CCN(CC)CC3)c3ccccc3n2)cc1 | 37* | -1
Cc1nc2sc(C(c3ccco3)N3CCc4ccccc4C3)c(O)n2n1 (configuration not stated) | 11 | 0
CC(=O)Oc1c(S(=O)(=O)c2ccc(C)cc2)c(C)nn1C(C)(C)C | 1 | 78*
CCOC(=O)CCC(=O)O[C@H]1[C@H](O[C@@H]2[C@@H](C)[C@H](O[C@H]3C[C@@](C)(OC)[C@@H](O)[C@H](C)O3)[C@@H](C)C(=O)O[C@H](CC)[C@@](C)(O)[C@H](O)[C@@H](C)C(=O)[C@H](C)C[C@@]2(C)O)O[C@H](C)C[C@@H]1N(C)C | 1 | 52*
SMILES | Prostate diff | QS inhibitor
O=C(NCCN1CCOCC1)c1ccc2c(c1)N(Cc1ccccc1)CCS2 | 4 | 10
Cc1cc(N2CCOCC2)nc2ccc(NC(=O)C3CCC(C)CC3)cc12 (configuration not stated) | 8 | 1
CCc1ccc(NC(=O)NCCN2CCc3ccccc3C2)cc1 | 34* | -3
COc1ccc(-c2nc(CN3CCC(C(=O)NC4CCCc5ccccc54)CC3)c(C)o2)cc1OC (configuration not stated) | 39* | 1
Cc1ccc(CN2CCSc3ccc(C(=O)N4CCN(c5ncccn5)CC4)cc32)cc1 | 44* | -1
CC(C)OC(=O)CCCN1C(=O)c2ccc(N)cc2C1=O | 3 | -3
Cc1nc2cc(S(=O)(=O)N3CCC(C(=O)O)CC3)ccc2n1C1CCCC1 | 21 | 10
CCN(CC)CCn1c(=N)n(CCO)c2ccccc21 | 2 | 0
COc1ccc(-c2noc(CCC(=O)N3CCN(Cc4ccccc4)CC3)n2)cc1 | 2 | -3
COc1ccccc1N1CCN(CCCNC(=O)Nc2ccccc2C)CC1 | 3 | -8
CCCCCCNC(=O)CC(NS(=O)(=O)c1ccc(NC(C)=O)cc1)C(C)C (configuration not stated) | 3 | 7
Cc1oc(-c2ccc(Cl)cc2)nc1CN1CCC(C(=O)NCCCN2CCOCC2)CC1 | 63* | 8
Cc1ccc2c(c1)NC(=O)C(CC(=O)NCCCN1CCN(c3cc(Cl)ccc3C)CC1)O2 (configuration not stated) | 44* | 0
Cc1c(NC(=O)C(C)OC(=O)C(NC(=O)c2ccco2)C(C)C)c(=O)n(-c2ccccc2)n1C (configuration not stated) | 8 | 1
Cn1nc(-c2ccc(Cl)cc2)c2cc(C(=O)NCCCN3CCCC3)sc21 | 62* | -1
CCN(CC)CC(=O)Nc1ccc(-c2nc3cc(NC(=O)CN(CC)CC)ccc3o2)cc1 | 42* | 0
